Experimental data published in PubChem BioAssay (EPA / NIEHS).
Records with an inconclusive call do not appear. More than one record can exist for a structure, and the calls need not agree. Active and inactive are the calls of the source. The calls were made as follows, unless noted: active = hit-call score of the fitted dose curve at least 0.9, where 1 is the maximum; inactive = score below 0.9.

What was measured:
[1] = ATG_NFI_CIS: Attagene CIS-FACTORIAL HepG2 Assay for human Nuclear Factor I (NFI) (AID 2282989); conditions: HepG2 cis-regulatory reporter, NFI response element transcription; actives raise or lower the signal
In short: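 HepG2 cells transiently transfected with cis-element-driven multiplexed reporter transcription units, dosed for 24 h. Reporter mRNA quantified by RT-PCR, fluorescent labelling, HpaI digestion and capillary electrophoresis; bidirectional fit versus DMSO baseline.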

[2] = molecular target: Myc proto-oncogene protein (Homo sapiens) (UniProt P01106); assay: ATG_Myc_CIS: Attagene CIS-FACTORIAL HepG2 Assay for human Myelocytomatosis (Myc) Proto-Oncogene Transcription Factor (AID 2282990); conditions: HepG2, Attagene cis-reporter transcription factor activity; actives raise or lower the signal
Myc proto-oncogene protein (Homo sapiens), sequence (P01106 whole entry, looked up): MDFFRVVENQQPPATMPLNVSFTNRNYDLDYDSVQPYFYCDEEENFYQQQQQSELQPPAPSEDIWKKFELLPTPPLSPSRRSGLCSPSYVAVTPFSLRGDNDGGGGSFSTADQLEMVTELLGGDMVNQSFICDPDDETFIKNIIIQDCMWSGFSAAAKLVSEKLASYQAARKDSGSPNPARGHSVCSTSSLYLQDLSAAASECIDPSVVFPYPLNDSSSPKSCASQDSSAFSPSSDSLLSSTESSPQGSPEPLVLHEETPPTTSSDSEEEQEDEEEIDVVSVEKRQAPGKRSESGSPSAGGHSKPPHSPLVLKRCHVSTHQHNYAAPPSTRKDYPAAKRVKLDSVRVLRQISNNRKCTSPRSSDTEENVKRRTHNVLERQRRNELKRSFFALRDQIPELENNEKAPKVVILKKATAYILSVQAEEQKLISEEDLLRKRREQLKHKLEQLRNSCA
In short: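 Cells of the HepG2 human liver line bear multiple cis-driven reporter transcription units. Reporter mRNA after 24 h exposure is reverse-transcribed, amplified, labelled and resolved by capillary electrophoresis, with gain- or loss-of-signal fitting relative to DMSO.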

[3] = ATG_Oct_MLP_CIS: Attagene CIS-FACTORIAL HepG2 Assay for human Octamer-Binding Transcription Factor (Oct) (AID 2282993); conditions: HepG2 Attagene cis-factorial Oct reporter, mRNA; actives raise or lower the signal
In short: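 HepG2 cells transiently transfected with cis-promoter-driven multiplexed reporter transcription units, dosed for 24 h. Reporter mRNA quantified by RT-PCR, fluorescent labelling, HpaI digestion and capillary electrophoresis; bidirectional fits versus DMSO baseline.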

[4] = BSK_3C_TissueFactor: BioMAP Diversity Plus: 3C Assay for Tissue Factor Biomarker Activity (AID 2282997); conditions: BioMAP 3C HUVEC, tissue factor biomarker readout; actives raise or lower the signal
In short: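 Endothelial monolayers (human umbilical vein, primary) are dosed, incubated 24 h, and assayed for Tissue Factor by ELISA; DMSO serves as negative control for bidirectional fitting.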

[5] = BSK_3C_uPAR: BioMAP Diversity Plus: 3C Assay for Urokinase-type plasminogen activator receptor (uPAR) Biomarker Activity (AID 2282998); conditions: BioMAP 3C HUVEC, uPAR biomarker ELISA; actives raise or lower the signal
In short: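 Human umbilical vein endothelial primary cells were exposed to test chemical for 24 h. Cell-surface uPAR was then quantified by ELISA, and responses were fitted bidirectionally against DMSO as negative control and baseline.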

[6] = BSK_3C_VCAM1: BioMAP Diversity Plus: 3C Assay for Vascular cell adhesion molecule 1 (VCAM1) Biomarker Activity (AID 2282999); conditions: BioMAP 3C HUVEC, VCAM1 ELISA, cytokine-stimulated; actives raise or lower the signal
In short: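 Endothelial cells from human umbilical vein are treated with test chemical. At 24 h, VCAM-1 is measured by ELISA, and responses in either direction are fitted relative to DMSO.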

[7] = BSK_4H_Eotaxin3: BioMAP Diversity Plus: 4H Assay for Eotaxin 3 Biomarker Activity (AID 2283000); conditions: primary human endothelial cells (HUVEC); actives raise or lower the signal;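 also: CCL26 protein level quantified by ELISA in parallel with SRB cytotoxicity check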
In short: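 ELISA quantitation of CCL26 (Eotaxin-3) protein from chemically dosed human vascular endothelial cells at 24 h; increases and decreases both scored relative to DMSO-treated baseline.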

[8] = molecular target: human Peroxisome Proliferator-activated Receptor alpha (PPARa), PPARA (gene 5465) (UniProt Q07869); assay: ATG_PPARa_TRANS: Attagene TRANS-FACTORIAL HepG2 Assay for human Peroxisome Proliferator-activated Receptor alpha (PPARa) (AID 2283001; active = hit-call score of the fitted dose curve at least 0.9, where 1 is the maximum)
human Peroxisome Proliferator-activated Receptor alpha (PPARa), PPARA (gene 5465), sequence (Q07869 whole entry, looked up, the tested form may be a part): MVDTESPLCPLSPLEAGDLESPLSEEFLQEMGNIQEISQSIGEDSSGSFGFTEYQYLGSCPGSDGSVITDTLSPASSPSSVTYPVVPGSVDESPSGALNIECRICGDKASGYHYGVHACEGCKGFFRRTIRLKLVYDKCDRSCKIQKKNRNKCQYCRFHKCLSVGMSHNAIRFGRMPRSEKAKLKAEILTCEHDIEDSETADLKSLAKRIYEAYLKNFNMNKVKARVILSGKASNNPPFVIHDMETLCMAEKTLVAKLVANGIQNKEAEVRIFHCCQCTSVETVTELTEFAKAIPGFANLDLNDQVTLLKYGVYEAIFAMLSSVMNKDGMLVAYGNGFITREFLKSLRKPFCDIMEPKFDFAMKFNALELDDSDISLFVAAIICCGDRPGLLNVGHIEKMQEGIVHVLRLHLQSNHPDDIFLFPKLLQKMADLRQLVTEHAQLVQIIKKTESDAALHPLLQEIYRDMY
In short: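 Read-out is fluorescence of reporter cDNA fragments resolved by capillary electrophoresis after RT-PCR. Human HepG2 liver cells carried transfected PPARa-Gal4 chimera and GAL4-UAS reporter units, treated 24 h; activity scored as increase over DMSO.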

[9] = read-out: Intercellular Adhesion Molecule 1 (ICAM1), ICAM1 (gene 3383); assay: BSK_3C_ICAM1: BioMAP Diversity Plus: 3C Assay for Intercellular Adhesion Molecule 1 (ICAM1) Biomarker Activity (AID 2283003); conditions: primary human endothelial cells (HUVEC); actives raise or lower the signal
In short: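 HUVEC primary cells stimulated under 3C conditions; ICAM1 measured by ELISA 24 h after compound dosing. Curves fitted bidirectionally against the DMSO baseline. Overt cytotoxicity checked by SRB staining of parallel cultures.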

[10] = BSK_3C_Proliferation: Cell Proliferation Assessment in the BioMAP Diversity Plus: 3C Assay (AID 2283006); conditions: primary human endothelial cells (HUVEC);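 as to AC50: potency may reflect either rise or fall in cell number versus DMSO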
In short: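 Subconfluent HUVEC (3C system) cultured with chemical; relative cell number read at 48 h by sulforhodamine B total-protein staining (0.1% SRB after 10% TCA fixation, 560 nm). Bidirectional fit relative to DMSO.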

[11] = molecular target: Peroxisome proliferator-activated receptor gamma (Homo sapiens) (UniProt P37231); assay: ATG_PPARg_TRANS: Attagene TRANS-FACTORIAL HepG2 Assay for human Peroxisome Proliferator-activated Receptor-gamma (PPARg) (AID 2283007; active = hit-call score of the fitted dose curve at least 0.9, where 1 is the maximum)
Peroxisome proliferator-activated receptor gamma (Homo sapiens), sequence (P37231 whole entry, looked up, the tested form may be a part): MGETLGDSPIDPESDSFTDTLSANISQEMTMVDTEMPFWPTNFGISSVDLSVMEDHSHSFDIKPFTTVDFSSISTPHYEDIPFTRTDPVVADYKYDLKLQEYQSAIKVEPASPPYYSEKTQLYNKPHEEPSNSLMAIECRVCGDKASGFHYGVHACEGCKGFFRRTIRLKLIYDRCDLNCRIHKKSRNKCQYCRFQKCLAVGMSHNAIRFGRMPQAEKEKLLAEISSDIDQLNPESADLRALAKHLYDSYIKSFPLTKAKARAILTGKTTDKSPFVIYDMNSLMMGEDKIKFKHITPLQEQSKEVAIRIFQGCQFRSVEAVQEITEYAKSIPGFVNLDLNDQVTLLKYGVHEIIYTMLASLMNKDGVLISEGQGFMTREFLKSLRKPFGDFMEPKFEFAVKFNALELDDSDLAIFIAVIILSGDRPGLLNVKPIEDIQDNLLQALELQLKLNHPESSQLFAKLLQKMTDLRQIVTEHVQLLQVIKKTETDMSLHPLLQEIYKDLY
In short: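 HepG2 cells transiently transfected with multiplexed GAL4-UAS reporter units and exogenous chimeric NR-Gal4 proteins; reporter mRNA quantified after 24 h compound exposure by RT-PCR, fluorescent labelling, HpaI digestion and capillary electrophoresis; gain-of-signal fitted versus DMSO baseline.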

[12] = molecular target: Nuclear receptor subfamily 1 group I member 2 (Homo sapiens) (UniProt O75469); assay: ATG_PXR_TRANS: Attagene TRANS-FACTORIAL HepG2 Assay for human Pregnane X Receptor (PXR) (AID 2283008; active = hit-call score of the fitted dose curve at least 0.9, where 1 is the maximum)
Nuclear receptor subfamily 1 group I member 2 (Homo sapiens), sequence (O75469 whole entry, looked up, the tested form may be a part): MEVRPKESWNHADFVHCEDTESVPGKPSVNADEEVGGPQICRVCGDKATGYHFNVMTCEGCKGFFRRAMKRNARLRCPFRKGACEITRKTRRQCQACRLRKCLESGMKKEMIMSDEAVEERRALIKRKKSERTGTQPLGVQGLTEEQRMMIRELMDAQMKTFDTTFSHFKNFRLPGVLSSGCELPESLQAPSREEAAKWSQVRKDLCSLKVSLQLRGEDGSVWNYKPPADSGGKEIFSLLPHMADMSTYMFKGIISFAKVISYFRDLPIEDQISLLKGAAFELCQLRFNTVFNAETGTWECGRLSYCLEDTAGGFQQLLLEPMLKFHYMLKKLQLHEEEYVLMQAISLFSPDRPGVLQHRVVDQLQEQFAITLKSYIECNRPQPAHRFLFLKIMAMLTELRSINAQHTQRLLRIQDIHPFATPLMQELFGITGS
In short: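 Fluorescence intensity of FAM-labelled, HpaI-digested reporter amplicons, separated by capillary electrophoresis, quantifies induction. HepG2 cells with PXR-Gal4 trans-reporter system were exposed 24 h; DMSO defines baseline.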

[13] = ATG_NRF2_ARE_CIS: Attagene CIS-FACTORIAL HepG2 Assay for human Nuclear Factor Erythroid 2 Related Factor 2 (NFR2) response to Antioxidant Response Elements (ARE) (AID 2282992); conditions: HepG2 Attagene ARE/NRF2 reporter, transcription factor activity; actives raise or lower the signal
In short: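 Cis-factorial assay: transfected HepG2 reporter library, 24 h dosing, mRNA readout via RT-PCR/CE; DMSO-referenced bidirectional analysis.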

[14] = molecular target: Cellular tumor antigen p53 (Homo sapiens) (UniProt P04637); assay: ATG_p53_CIS: Attagene CIS-FACTORIAL HepG2 Assay for human p53 Transcription Factor (AID 2282994); conditions: HepG2 p53 cis-element reporter, Attagene mRNA; actives raise or lower the signal
Cellular tumor antigen p53 (Homo sapiens), sequence (P04637 whole entry, looked up): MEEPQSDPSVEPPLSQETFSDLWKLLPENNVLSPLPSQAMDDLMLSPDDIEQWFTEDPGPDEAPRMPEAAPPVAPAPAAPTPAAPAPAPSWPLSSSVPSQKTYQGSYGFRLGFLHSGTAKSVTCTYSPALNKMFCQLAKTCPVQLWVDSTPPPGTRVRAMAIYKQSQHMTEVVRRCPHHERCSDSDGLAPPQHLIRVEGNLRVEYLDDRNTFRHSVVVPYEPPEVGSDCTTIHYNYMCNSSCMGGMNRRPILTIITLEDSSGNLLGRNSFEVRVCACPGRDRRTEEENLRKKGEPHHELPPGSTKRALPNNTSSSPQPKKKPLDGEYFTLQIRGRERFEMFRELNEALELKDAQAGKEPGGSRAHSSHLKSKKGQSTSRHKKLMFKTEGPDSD
In short: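 Using HepG2 hepatoma cells carrying cis-acting multiplexed reporters, mRNA induction is detected after a 24 h exposure. Gain- and loss-of-signal responses are fitted relative to DMSO-treated cells.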

[15] = molecular target: human Retinoic Acid Receptor beta (RARb), RARB (gene 5915) (UniProt P10826); assay: ATG_RARb_TRANS: Attagene TRANS-FACTORIAL HepG2 Assay for human Retinoic Acid Receptor beta (AID 2283004; active = hit-call score of the fitted dose curve at least 0.9, where 1 is the maximum)
human Retinoic Acid Receptor beta (RARb), RARB (gene 5915), sequence (P10826 whole entry, looked up, the tested form may be a part): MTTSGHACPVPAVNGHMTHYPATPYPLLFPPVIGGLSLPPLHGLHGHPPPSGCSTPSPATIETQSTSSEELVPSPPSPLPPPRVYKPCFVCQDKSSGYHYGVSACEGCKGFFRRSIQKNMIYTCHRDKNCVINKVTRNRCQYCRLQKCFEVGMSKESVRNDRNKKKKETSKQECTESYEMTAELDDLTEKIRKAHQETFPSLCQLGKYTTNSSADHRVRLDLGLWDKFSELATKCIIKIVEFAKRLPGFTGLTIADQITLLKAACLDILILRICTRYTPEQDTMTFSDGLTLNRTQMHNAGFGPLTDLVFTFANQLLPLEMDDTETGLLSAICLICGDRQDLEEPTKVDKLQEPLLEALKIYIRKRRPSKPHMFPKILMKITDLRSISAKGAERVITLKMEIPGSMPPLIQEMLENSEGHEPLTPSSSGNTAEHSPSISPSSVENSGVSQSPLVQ
In short: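 Fluorescent capillary-electrophoresis detection of GAL4-UAS reporter mRNA defines the endpoint, with induction over DMSO-treated wells scored as activity. Transiently transfected human hepatoma HepG2 cells expressing exogenous NR–Gal4 proteins are exposed to test chemicals for 24 h.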

[16] = molecular target: human Peroxisome Proliferator-activated Receptor delta (PPARd), PPARD (gene 5467) (UniProt Q03181); assay: ATG_PPARd_TRANS: Attagene TRANS-FACTORIAL HepG2 Assay for human Peroxisome Proliferator-activated Receptor delta (PPARd) (AID 2283002; active = hit-call score of the fitted dose curve at least 0.9, where 1 is the maximum)
human Peroxisome Proliferator-activated Receptor delta (PPARd), PPARD (gene 5467), sequence (Q03181 whole entry, looked up): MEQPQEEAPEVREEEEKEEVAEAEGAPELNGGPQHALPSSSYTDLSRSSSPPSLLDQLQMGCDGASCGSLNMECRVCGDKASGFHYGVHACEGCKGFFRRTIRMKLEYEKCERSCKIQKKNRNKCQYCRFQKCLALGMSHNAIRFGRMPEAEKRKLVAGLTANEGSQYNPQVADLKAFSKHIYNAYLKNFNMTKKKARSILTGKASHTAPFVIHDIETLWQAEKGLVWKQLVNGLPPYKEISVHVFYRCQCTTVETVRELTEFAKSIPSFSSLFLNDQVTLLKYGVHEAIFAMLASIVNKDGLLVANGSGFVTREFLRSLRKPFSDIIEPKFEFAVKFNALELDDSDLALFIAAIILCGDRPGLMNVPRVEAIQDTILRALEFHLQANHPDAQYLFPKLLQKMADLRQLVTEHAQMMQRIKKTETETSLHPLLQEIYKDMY
In short: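 Cell-based TRANS reporter: HepG2, transient MRTU transfection, 24 h exposure. Readout = reporter mRNA (RT-PCR/CE, 6-FAM). Gain-of-signal fit vs DMSO control.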

[17] = molecular target: human Retinoic Acid Receptor gamma (RARg), RARG (gene 5916) (UniProt P13631); assay: ATG_RARg_TRANS: Attagene TRANS-FACTORIAL HepG2 Assay for human Retinoic Acid Receptor gamma (RARg) (AID 2283009; active = hit-call score of the fitted dose curve at least 0.9, where 1 is the maximum)
human Retinoic Acid Receptor gamma (RARg), RARG (gene 5916), sequence (P13631 whole entry, looked up, the tested form may be a part): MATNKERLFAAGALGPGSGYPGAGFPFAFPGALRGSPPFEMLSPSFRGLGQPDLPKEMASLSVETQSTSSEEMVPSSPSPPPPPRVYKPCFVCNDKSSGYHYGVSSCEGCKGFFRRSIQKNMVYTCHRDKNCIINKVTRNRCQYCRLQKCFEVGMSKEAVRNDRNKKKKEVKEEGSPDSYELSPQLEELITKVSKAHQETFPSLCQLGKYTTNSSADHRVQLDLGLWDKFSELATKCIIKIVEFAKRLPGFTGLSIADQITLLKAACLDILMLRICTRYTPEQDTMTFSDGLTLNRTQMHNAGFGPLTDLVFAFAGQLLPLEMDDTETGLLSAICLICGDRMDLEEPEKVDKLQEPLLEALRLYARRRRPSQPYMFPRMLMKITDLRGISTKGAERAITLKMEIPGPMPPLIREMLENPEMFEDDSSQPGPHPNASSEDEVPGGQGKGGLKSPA
In short: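 HepG2 transiently transfected with GAL4-UAS reporter units and chimeric NR-Gal4 constructs; 24 h compound exposure. Reporter mRNA quantified by RT-PCR, FAM labeling, HpaI digestion and capillary electrophoresis; gain-of-signal versus DMSO.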

[18] = molecular target: human RAR-related Orphan Receptor beta (RORb), RORB (gene 6096) (UniProt Q92753); assay: ATG_RORb_TRANS: Attagene TRANS-FACTORIAL HepG2 Assay for human RAR-related Orphan Receptor beta (RORb) (AID 2283010; active = hit-call score of the fitted dose curve at least 0.9, where 1 is the maximum)
human RAR-related Orphan Receptor beta (RORb), RORB (gene 6096), sequence (Q92753 whole entry, looked up, the tested form may be a part): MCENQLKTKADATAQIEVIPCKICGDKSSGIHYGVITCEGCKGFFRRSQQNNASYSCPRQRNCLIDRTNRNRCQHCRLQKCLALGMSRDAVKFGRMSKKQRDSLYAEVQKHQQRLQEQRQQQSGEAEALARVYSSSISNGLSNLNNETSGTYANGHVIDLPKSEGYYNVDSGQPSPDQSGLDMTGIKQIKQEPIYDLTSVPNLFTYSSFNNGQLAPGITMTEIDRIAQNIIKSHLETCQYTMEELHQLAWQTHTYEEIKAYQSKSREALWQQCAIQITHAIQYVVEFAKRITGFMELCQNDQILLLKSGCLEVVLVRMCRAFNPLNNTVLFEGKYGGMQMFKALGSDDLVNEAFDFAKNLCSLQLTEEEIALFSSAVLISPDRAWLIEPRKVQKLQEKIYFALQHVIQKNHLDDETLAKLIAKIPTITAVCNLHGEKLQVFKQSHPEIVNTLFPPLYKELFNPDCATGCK
In short: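 HepG2 cells transiently transfected with GAL4-UAS reporter units expressing chimeric NR-Gal4 protein; reporter mRNA measured 24 h after dosing by RT-PCR, 6-FAM labelling and capillary electrophoresis. Gain-of-signal fitted relative to DMSO baseline.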

[19] = molecular target: Retinoic acid receptor alpha (Homo sapiens) (UniProt P10276); assay: ATG_RARa_TRANS: Attagene TRANS-FACTORIAL HepG2 Assay for human Retinoic Acid Receptor alpha (RARa) (AID 2283005; active = hit-call score of the fitted dose curve at least 0.9, where 1 is the maximum)
Retinoic acid receptor alpha (Homo sapiens), sequence (P10276 whole entry, looked up, the tested form may be a part): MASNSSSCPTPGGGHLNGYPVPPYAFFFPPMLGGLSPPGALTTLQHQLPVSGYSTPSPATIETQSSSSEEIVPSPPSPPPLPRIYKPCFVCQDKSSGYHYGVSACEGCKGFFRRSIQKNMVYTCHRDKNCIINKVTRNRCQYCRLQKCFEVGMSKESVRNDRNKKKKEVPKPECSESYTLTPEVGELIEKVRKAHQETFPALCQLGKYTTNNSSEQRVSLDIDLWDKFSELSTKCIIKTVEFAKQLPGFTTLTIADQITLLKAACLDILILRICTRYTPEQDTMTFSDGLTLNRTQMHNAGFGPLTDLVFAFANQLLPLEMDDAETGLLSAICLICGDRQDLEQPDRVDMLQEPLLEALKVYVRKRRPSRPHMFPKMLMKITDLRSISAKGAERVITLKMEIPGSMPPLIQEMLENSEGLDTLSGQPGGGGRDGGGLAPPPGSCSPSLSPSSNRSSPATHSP
In short: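 Reporter transcripts, measured by RT-PCR with fluorescent labeling and capillary electrophoresis after 24 h dosing, reflect activity of an exogenous human RARa–GAL4 fusion in transiently transfected HepG2. Fitted for increase relative to DMSO.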

Measured: AC50

CCCCC(CC)C(=O)OCCOCCOCCOCCOC(=O)C(CC)CCCC (configuration not stated)
active: [10] 20 µM | [12] 35.3 µM
not listed: [13] | [14] | [15] | [16] | [17] | [18] | [19]
inactive: all other assays above

FC1(F)C=CC(F)(F)C1(F)F
inactive: [1] | [2] | [13] | [3] | [14] | [15] | [11] | [12]

O=C(c1ccccc1)c1ccccc1
inactive: [2] | [3] | [14] | [4] | [5] | [6] | [7] | [8] | [16] | [9] | [15] | [10] | [12] | [17] | [18]
active: [14] 168 µM | [12] 100 µM

CCCCC(CC)C(=O)O (configuration not stated)
not listed: [11] | [14] | [15] | [17] | [18] | [19]
inactive: all other assays above

CN(Cc1cnc2nc(N)nc(N)c2n1)c1ccc(C(=O)N[C@@H](CCC(=O)O)C(=O)O)cc1
not listed: [8] | [12] | [14] | [16]
inactive: all other assays above

O=C(Nc1cccc([N+](=O)[O-])c1)c1cc2ccccc2cc1O
active: [12] 8.27 µM
inactive: [1] | [2] | [3] | [14] | [8] | [16] | [19] | [17] | [18]

OCC(CO)(CBr)CBr
inactive: [1] | [2] | [13] | [3] | [4] | [5] | [6] | [7] | [9] | [10]

CCCCCCCCCCCC(=O)O
active: [3] 90.6 µM | [11] 52.9 µM
inactive: [1] | [2] | [3] | [8] | [16] | [15] | [19] | [11] | [12] | [17]
